According to PubChem BioAssay (NCATS):
Records with an inconclusive call do not appear. Values without a mark were called inactive. Activity calls are given as the source filed them. Calls come from the whole dose curve; as a rule, active = well fitted cell-killing curve with a large enough effect; inconclusive = small, poorly fitted or top-dose-only effect; inactive = flat fitted curve, though single readings scatter.

experiment: qHTS of pediatric cancer cell lines to identify multiple opportunities for drug repurposing: Primary screen for RD cells (AID 1347104); settings: RD rhabdomyosarcoma viability, CellTiter-Glo luminescence, 48 h; series mostly up to 46 µM; activity change, negative = cytotoxic: at the top concentration; note: nearly all actives have a fitted effect of over 55% in size;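 for activity change, negative = cytotoxic: plate controls were DMSO for no effect and bortezomib for full effect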
Excerpt: Drug repurposing or repositioning has been offered as a strategy for drug development in oncology programs. This approach has special potential for childhood cancers and other rare or orphan diseases, where the expected return on new drug development has been a disincentive to pharmaceuticals. […] In this project we exploit the poly-pharmacology of drugs to discover new indications via phenotypic screening of a panel of 19 well-characterized cell lines derived from solid tumors seen in children and adolescents. The goal is to identify approved drugs with previously unrecognized anticancer properties that has the potential to reveal new mechanisms and biological processes involved in carcinogenesis or drug resistance. We employed a titration-based paradigm (quantitative high-throughput screening or qHTS), where all compounds were tested at multiple concentrations for their effect on cell viability. Concentration-response curves (CRCs) were derived directly from the primary screen, and both potency and efficacy values were used to identify compounds with robust bioactivity profiles. We screened the NIH Chemical Genomics Center (NCGC) Pharmaceutical Collection (NPC) and Mechanism Interrogation Plate (MIPE) small molecule collections of approved and investigational compounds against these cell lines; and measured metabolically active cells after 48 hours of compound treatment as a proxy for cell viability. […] Assay Submitter: Nathalia J. Martinez, National Center for Advancing Translational Sciences, National Institutes of Health, Rockville, MD, USA; email: natalia.martinez@nih.gov Shen, M et al. Quantitative high-throughput phenotypic screening of pediatric cancer cell lines identifies multiple opportunities for drug repurposing. Oncotarget 2017 Dec 19;9(4):4758-4772. PMID 29435139.
The cells were obtained from University of North Carolina (UNC), Pediatric Preclinical Testing Program (PPT), and Coriell Institute (CI). qHTS cell viability assay: Cells were assayed in growth media at a density of 500-1,000 cells/well. Five microliters of cells were dispensed into 1,536-well, white, solid-bottom, TC-treated plates (Greiner Bio One) using a multidrop dispenser and incubated at 37 degrees C, 5% CO2, under a humidified atmosphere for 5 hours. Twenty-three nanoliters of compounds and controls (neutral control DMSO or positive control bortezomib at final concentration of 2.3 µM) were subsequently transferred by Kalypsys pintool. For primary screens, the MIPE collection was tested at 11-point dilutions (final concentrations range from 0.78 nM to 46 µM) and the NPC collection at 8-point dilutions (final concentrations range from 0.59 nM to 46 µM). Compounds tested in follow-up screens were assayed at 11-point dilutions. Cells were incubated for 48 hours, followed by addition of 3 µL of CellTiter-Glo (Promega). After a 15 min incubation at room temperature, samples were analyzed for luminescence intensity using a ViewLux High-throughput CCD imager equipped with clear filters.
Potency is the fitted concentration of half-maximal effect.

Row | Compound | Potency | activity change, negative = cytotoxic
1 | NC(=NCCCCCCN=C(N)/N=C(\N)Nc1ccc(Cl)cc1)/N=C(\N)Nc1ccc(Cl)cc1 | 26.6 µM (active) | 
2 | CC(=O)OCC(=O)[C@@]1(O)CC[C@H]2[C@@H]3CCC4=CC(=O)C=C[C@]4(C)[C@H]3[C@@H](O)C[C@@]21C |  | 4.67%
3 | CCOc1ccc2nc3cc(N)ccc3c(N)c2c1 | 23.7 µM (active) | 
4 | CCCCOc1ccc(OCCCN2CCOCC2)cc1 |  | -1.27%
5 | C[C@H](O)C(=O)Nc1c(I)c(C(=O)NC(CO)CO)c(I)c(C(=O)NC(CO)CO)c1I |  | 8.46%
6 | O=C1OCCN1/N=C/c1ccc([N+](=O)[O-])o1 |  | -0.559%
7 | Cc1ccc(Nc2c(F)cccc2Cl)c(CC(=O)O)c1 |  | 19.3%
8 | CCCCS(=O)(=O)N[C@@H](Cc1ccc(OCCCCC2CCNCC2)cc1)C(=O)O |  | 7.86%
9 | C[C@H](CCC(=O)O)[C@H]1CC[C@H]2[C@@H]3C(=O)C[C@@H]4CC(=O)CC[C@]4(C)[C@H]3CC(=O)[C@]12C |  | 12.4%
10 | CC1=C(C(=O)OC(C)C)C(c2cccc([N+](=O)[O-])c2)C(C(=O)OC2CN(C(c3ccccc3)c3ccccc3)C2)=C(N)N1 (stereo not given) | 23.7 µM (active) | 
11 | CC(Cc1ccccc1)(NC(=O)CN)c1ccccc1 (stereo not given) |  | 2.43%
12 | c1ccc(OCc2ccc(CCCN3CCOCC3)cc2)cc1 |  | -13.7%
13 | O=c1[nH]c(=O)n([C@H]2CCCO2)cc1F |  | -5.09%
14 | CC(Cc1cccc(C(F)(F)F)c1)NCCOC(=O)c1ccccc1 (stereo not given) |  | -3.59%
15 | COC(=O)[C@@H]1CC2=CC(=O)CC[C@]2(C)[C@@]23O[C@@H]2C[C@@]2(C)[C@@H](CC[C@@]24CCC(=O)O4)[C@H]13 |  | 9.86%
16 | CC(C)(C)NC(=O)[C@@H]1CN(Cc2cccnc2)CCN1C[C@@H](O)C[C@@H](Cc1ccccc1)C(=O)N[C@H]1c2ccccc2C[C@H]1O |  | 1.4%
17 | OC[C@H]1O[C@H](O[C@]2(CCl)O[C@H](CCl)[C@@H](O)[C@@H]2O)[C@H](O)[C@@H](O)[C@H]1Cl |  | 8.37%
18 | C=CCc1ccc(O)c(OC)c1 |  | 0.618%
19 | CC(O)(P(=O)(O)O)P(=O)(O)O |  | 11%
20 | CN(C)C(=S)SC(=S)N(C)C | 0.944 µM (active) | 

Row | Compound | Potency | activity change, negative = cytotoxic
21 | O=C1OC(c2ccc(O)cc2)(c2ccc(O)cc2)c2ccccc21 |  | -0.383%
22 | COc1c2occc2c(OC)c2c(=O)cc(C)oc12 |  | 10.6%
23 | COc1cc(-c2ccc(=O)[nH]n2)ccc1OC(F)F |  | -20.3%
24 | Cc1nc2n(c(=O)c1CCN1CCC(c3noc4cc(F)ccc34)CC1)CCC[C@H]2O |  | 2.68% [at 16.1 µM]
25 | OC[C@H]1O[C@@H](n2cnc3c(=S)nc[nH]c32)[C@H](O)[C@@H]1O |  | -4.43%
26 | CCOC(=O)c1cccc(N)c1 |  | 16.7%
27 | c1ccc(CNCCNCc2ccccc2)cc1 |  | 0.633%
28 | CCCCCCCCCCCCCCNCCO |  | -14.3%
29 | Nc1ccn([C@@H]2O[C@H](CO)[C@@H](O)C2(F)F)c(=O)n1 |  | -26.1%
30 | CC[N+](CC)(CCNC(=O)C(=O)NCC[N+](CC)(CC)Cc1ccccc1Cl)Cc1ccccc1Cl |  | 5.7%
31 | Nc1nc2ncc(CNc3ccc(C(=O)N[C@@H](CCC(=O)O)C(=O)O)cc3)nc2c(=O)[nH]1 |  | 20.1%
32 | C[C@]12CCC(=O)C=C1CC[C@H]1[C@@H]3CC[C@](O)(C(=O)CO)[C@@]3(C)C[C@H](O)[C@@]12F |  | 14%
33 | COc1ccc(CCN2CCC(Nc3nc4ccccc4n3Cc3ccc(F)cc3)CC2)cc1 | 26.6 µM (active) | 
34 | CC(C)NC[C@@H](O)COc1cccc2ccccc12 | 26.6 µM (active) | 
35 | CN(C/C=C/c1ccccc1)Cc1cccc2ccccc12 |  | -25.8%
36 | C[C@@H]1C[C@H]2[C@@H]3CCC4=CC(=O)C=C[C@]4(C)[C@@]3(F)[C@@H](O)C[C@]2(C)[C@H]1C(=O)CO |  | -0.474%
37 | CCN(CCCCOC(=O)c1ccc(OC)c(OC)c1)C(C)Cc1ccc(OC)cc1 (stereo not given) |  | -23.2%
38 | CCn1cc(C(=O)O)c(=O)c2cnc(N3CCCC3)nc21 |  | -0.58% [at 9.22 µM]
39 | Cc1c(C(N)=O)cc([N+](=O)[O-])cc1[N+](=O)[O-] |  | -1.27%
40 | CCCCC(=O)O[C@]1(C(=O)CO)CC[C@H]2[C@@H]3CCC4=CC(=O)CC[C@]4(C)[C@H]3[C@@H](O)C[C@@]21C |  | 8.34%
